Among the test systems are HCT-15 colon; HT29 colon; SNB-75 CNS; SNB-19 CNS; U251 CNS; PC-3 prostate; SK-MEL-5 melanoma; UACC-62 melanoma; LOX IMVI melanoma; SK-MEL-28 melanoma; SK-MEL-2 melanoma; EKVX NSCLC; SN12C renal; UO-31 renal; TK-10 renal; ACHN renal; CAKI-1 renal; CCRF-CEM leukemia; MOLT-4 leukemia; A498 renal.
Holding throughout (assay): NCI-60 one-dose screen, 48 h (100 = growth as untreated, 0 = no growth, -100 = all killed)
Holding throughout (conditions): 10 µM unless noted

Molecules are shown by their SMILES. About 83,000 compounds went through this panel and 20% of them were active in at least one assay; those are over-represented in the sample as a whole.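 For each line, cells grew in 96-well plates with the test compound present at a single concentration for 48 hours.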 Values without a mark were called inactive. The source made the active and inactive calls. Rule for the calls: active = growth percent below 10; inactive = the rest.

As for `COc1cc2cc(CN3CCN(c4nccc(-c5ccc6ccccc6c5)n4)CC3)c(=O)[nH]c2cc1OC`, the growth was 21.2% with HCT-15 colon; 69% in the experiment on HT29 colon; 104% with SNB-75 CNS; 76.7% in the experiment on SNB-19 CNS; 22.9% with U251 CNS; 60.7% with PC-3 prostate. For the same molecule, the growth in the experiment on SK-MEL-5 melanoma was 85.4%; in the experiment with UACC-62 melanoma, 95.1%; in the experiment on LOX IMVI melanoma it was 90.2%; in the experiment with SK-MEL-28 melanoma it was 102%; in the experiment on SK-MEL-2 melanoma, 97.8%; in the experiment on EKVX NSCLC it was 94.5%. Further, the growth in the experiment on SN12C renal was 51.7%; in the experiment on UO-31 renal it was 74.9%; in the experiment with TK-10 renal, 91%; in the experiment on ACHN renal, 75.7%; in the experiment on CAKI-1 renal it was 99.5%; with CCRF-CEM leukemia, 49.1%. In addition, the growth with MOLT-4 leukemia was 54.1%.
Turning to `COc1ccc2[nH]c(=O)c(CN3CCN(c4nccc(-c5ccc(Cl)cc5)n4)CC3)cc2c1`, the growth in the experiment on HCT-15 colon is 91.8%; in the experiment with HT29 colon it was 78.2%; with SNB-75 CNS, 99.9%; in the experiment on SNB-19 CNS, 78.8%; in the experiment on U251 CNS, 81.2%; in the experiment on PC-3 prostate, 73.6%. Also, the growth in the experiment with SK-MEL-5 melanoma is 94.6%; in the experiment on UACC-62 melanoma, 94.4%; in the experiment on LOX IMVI melanoma, 99.6%; in the experiment with SK-MEL-28 melanoma, 95.8%; with SK-MEL-2 melanoma, 93.1%; in the experiment with EKVX NSCLC it was 96.4%. In addition, the growth is 88.8% with SN12C renal; 80.7% in the experiment with UO-31 renal; 104% with TK-10 renal; 81.9% in the experiment on ACHN renal; 86.7% in the experiment with CAKI-1 renal; 85.1% in the experiment with CCRF-CEM leukemia. For the same molecule, the growth in the experiment with MOLT-4 leukemia was 75.5%.
As for `Nc1nc(Nc2ccccc2SSc2ccccc2Nc2nc(N)nc(-c3cccs3)n2)nc(-c2ccsc2)n1`, the growth in the experiment with HCT-15 colon was 56.7%; with HT29 colon it was 98.7%; in the experiment with SNB-75 CNS, 98.3%; with SNB-19 CNS, 87.7%; in the experiment with U251 CNS it was 53.1%; in the experiment on PC-3 prostate, 57.2%. The growth is 94.7% in the experiment on SK-MEL-5 melanoma; 71% with UACC-62 melanoma; 35.9% with LOX IMVI melanoma; 98.7% in the experiment on SK-MEL-28 melanoma; 99.1% in the experiment with SK-MEL-2 melanoma; 77.3% in the experiment on EKVX NSCLC. Besides, the growth with UO-31 renal is -45.5% (active); in the experiment on TK-10 renal it was 118%; in the experiment with ACHN renal, 65.3%; in the experiment on CAKI-1 renal, 20%; with CCRF-CEM leukemia, 60.5%; in the experiment with MOLT-4 leukemia it was 63.2%.
As for `CCc1ccc(CNc2ccc(N3CCOCC3)c(C(=O)O)c2)cc1`, the growth was 104% in the experiment with HCT-15 colon; 96.4% in the experiment with HT29 colon; 99.2% in the experiment with SNB-75 CNS; 107% in the experiment with SNB-19 CNS; 103% in the experiment on U251 CNS; 106% in the experiment with PC-3 prostate. Moreover, the growth is 102% in the experiment on SK-MEL-5 melanoma; 102% with UACC-62 melanoma; 96.8% in the experiment on LOX IMVI melanoma; 107% in the experiment with SK-MEL-28 melanoma; 82.7% in the experiment on SK-MEL-2 melanoma; 98.3% in the experiment with EKVX NSCLC. Further, the growth in the experiment with UO-31 renal is 89.5%; in the experiment on TK-10 renal, 94%; with ACHN renal it was 103%; with CAKI-1 renal, 97.2%; in the experiment with CCRF-CEM leukemia, 102%; in the experiment on MOLT-4 leukemia, 99.2%.
On to `c1ccc2cc(Cn3c(-c4cccc5ccccc45)[n+](Cc4ccc5ccccc5c4)c4c5ccccc5c5ccccc5c43)ccc2c1`, for which the growth was -60.4% (active) with HCT-15 colon; -49.5% (active) in the experiment on HT29 colon; -66.3% (active) in the experiment on SNB-75 CNS; -82.7% (active) in the experiment on SNB-19 CNS; -91.1% (active) in the experiment on U251 CNS; -46.7% (active) in the experiment with PC-3 prostate. The growth in the experiment with SK-MEL-5 melanoma is -98.1% (active); in the experiment on UACC-62 melanoma, -74.5% (active); in the experiment with LOX IMVI melanoma it was -84.3% (active); in the experiment on SK-MEL-28 melanoma it was -61.5% (active); with SK-MEL-2 melanoma it was -72.5% (active); in the experiment with EKVX NSCLC, -77.2% (active). The growth in the experiment with UO-31 renal was -89.2% (active); with TK-10 renal, -79.8% (active); in the experiment with ACHN renal, -92.6% (active); in the experiment with CAKI-1 renal it was -96.7% (active); with CCRF-CEM leukemia it was -17.4% (active); with MOLT-4 leukemia it was -55.3% (active).
Consider `COc1ccc(/C=C2\Oc3cc(OCCCN4CCCCC4)ccc3C2=O)cc1OC`, for which the growth with HCT-15 colon was 76.4%; in the experiment on HT29 colon it was 59.3%; in the experiment with SNB-75 CNS, 78.9%; with SNB-19 CNS, 93.7%; in the experiment with U251 CNS, 94.2%; in the experiment with PC-3 prostate, 79.6%. In addition, the growth is 94.5% in the experiment with SK-MEL-5 melanoma; 99.1% in the experiment on UACC-62 melanoma; 81.7% in the experiment with LOX IMVI melanoma; 105% with SK-MEL-28 melanoma; 108% with SK-MEL-2 melanoma; 91.5% in the experiment with EKVX NSCLC. The growth with UO-31 renal was 67.9%; in the experiment with TK-10 renal, 89.1%; in the experiment with ACHN renal it was 93.2%; with CAKI-1 renal, 92.8%; in the experiment with CCRF-CEM leukemia, 28.9%; with MOLT-4 leukemia, 83.3%.
`N#CC1C(C#N)C(C(=O)c2ccc(Br)cc2)N2c3ccccc3C=CC12` (stereo not drawn): the growth is 23.7% in the experiment with HCT-15 colon; 37.4% in the experiment on HT29 colon; 12% in the experiment with SNB-75 CNS; 80.4% in the experiment on SNB-19 CNS; 84.6% in the experiment on U251 CNS; 76.8% in the experiment on PC-3 prostate. The growth with SK-MEL-5 melanoma is 61.3%; in the experiment on UACC-62 melanoma, 63%; with LOX IMVI melanoma it was 78.7%; with SK-MEL-28 melanoma, 95.7%; in the experiment with SK-MEL-2 melanoma it was 104%; in the experiment on EKVX NSCLC, 63.9%. Moreover, the growth in the experiment with UO-31 renal is 48%; in the experiment with TK-10 renal, 106%; in the experiment with ACHN renal, 89.4%; in the experiment with CAKI-1 renal, 50.7%; in the experiment on A498 renal, 67.7%; in the experiment with CCRF-CEM leukemia it was 84.9%. The growth in the experiment on MOLT-4 leukemia was 92.7%.
Regarding `CCN(CC)CCn1c(=O)c2cc(OC)c(OC)cc2c2ccc3cc4c(cc3c21)OCO4`, the growth is 54.7% in the experiment with HCT-15 colon; 17.1% in the experiment with HT29 colon; 47.9% in the experiment with SNB-75 CNS; 27.1% in the experiment on SNB-19 CNS; 22.7% in the experiment with U251 CNS; 48% in the experiment on PC-3 prostate. Moreover, the growth with SK-MEL-5 melanoma was 36.1%; in the experiment with UACC-62 melanoma, 16.8%; in the experiment with LOX IMVI melanoma it was -42.2% (active); in the experiment on SK-MEL-28 melanoma, 53.4%; in the experiment on SK-MEL-2 melanoma, 93.2%; with EKVX NSCLC, 83.9%. For the same molecule, the growth was 32.9% in the experiment on SN12C renal; 22.8% in the experiment with UO-31 renal; 67.6% in the experiment with TK-10 renal; 10.2% with ACHN renal; 17.3% in the experiment with CAKI-1 renal; 2.85% (active) with CCRF-CEM leukemia. Also, the growth with MOLT-4 leukemia was -9.32% (active).
